The results in this text go back to PubChem BioAssay (NCATS).

Molecules are shown by their SMILES. Records with an inconclusive call do not appear. Calls of active or inactive are those of the source. Unless noted, calls follow the shape of the dose curve; as a rule, active = well fitted curve in the direction sought with a large enough effect; inconclusive = small, poorly fitted or top-dose-only effect, or another doubt; inactive = no such curve, though single readings can be large; an effect the other way counts as inactive or inconclusive.

Assay [1] has as its target Cytochrome P450 2D6 (Homo sapiens) (UniProt P10635). Kind of assay: Cytochrome P450 family 2 subfamily D member 6 (CYP2D6) small molecule antagonists: luciferase biochemical (cell-free) qHTS assay (AID 1645840; active = well fitted curve in the direction sought with a large enough effect in the repeat runs; an effect the other way counts as inactive or inconclusive; also: potency is read from the fitted curve at half-maximal effect; nearly all actives have a fitted effect of over 55% in size). A digest of the protocol:
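P450-Glo CYP2D6 system: proluciferin substrate converted by enzyme to luciferin, read by luminescence proportional to activity. Enzyme-substrate mix with compound 10 min at room temperature, then NADPH regeneration 1 h before detection reagent.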
A general note: Quantitative high-throughput screening tests each substance at several concentrations.

For assay [2], the target named is Cytochrome P450 2C9 (Homo sapiens) (UniProt P11712). The assay is described as follows: Cytochrome P450 family 2 subfamily C member 9 (CYP2C9) small molecule antagonists: luciferase biochemical (cell-free) qHTS assay (AID 1645842; active = well fitted curve in the direction sought with a large enough effect in the repeat runs; an effect the other way counts as inactive or inconclusive; also: nearly all actives have a fitted effect of over 55% in size; also: potency is read from the fitted curve at half-maximal effect; as to activity change, negative = inhibition: % is scaled to controls: 0 for no effect and ±100 for the full control effect). In short, it runs like this: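 P450-Glo CYP2C9 system: proluciferin substrate with enzyme in mix containing 0.4% BSA, 10 min at room temperature, then NADPH regeneration solution added and incubated 1 h at 37C. Detection reagent stopped reaction; luminescence read after 20 min as RLU.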

In another assay the test system is CRL-7250. The assay is described as follows: Cytotoxic Profiling of Annotated Libraries Using Quantitative High-Throughput Screening (AID 1296008). Also: nearly all actives have a fitted effect of over 60% in size. Also: potency is read from the fitted curve at half-maximal effect. As to max response: % is scaled to controls: 0 for no effect and ±100 for the full control effect. As to conditions: Five cell lines viability, CellTiter-Glo ATP luminescence, 48-72 h; max response: stronger effect = lower value. A digest of the protocol: (§1)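 Cytotoxicity was measured as CellTiter-Glo ATP luminescence, read after 10 min at room temperature. Compound treatment of the cells lasted 48 or 72 hr at 37 degrees Celsius in a qHTS format.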

The next assay has as its system CAOV3. The assay is described as follows: Primary qHTS to identify gynecologic anti-cancer compounds using libraries of approved drugs and bioactive compounds (AID 1345084). Also: nearly all actives have a fitted effect of over 55% in size. Also: potency is read from the fitted curve at half-maximal effect. As to conditions: Gynecologic cancer cell panel viability, ATPlite luminescence, 48 h; series mostly up to 57.5 µM. A digest of the protocol: (§2)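 Five-concentration response, 48 h; readout is ATP-driven luciferase luminescence.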

Assay [3] concerns Zika virus NS2B-NS3 protease (unlinked complex). The assay is described as follows: Primary screen GU Rhodamine qHTS for Zika virus inhibitors: Unlinked NS2B-NS3 protease assay (AID 1347159). Also: % is scaled to controls: 0 for no effect and ±100 for the full control effect; nearly all actives have a fitted effect of over 60% in size. In short, it runs like this:
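Percent inhibition came from the 15-min rise in Rhodamine110 fluorescence (1.5 microM substrate, ~15% conversion), normalized to no-inhibitor and no-enzyme wells and Hill-fitted. Unlinked protease, 25 nM, pH 8.0 Tris buffer; compounds up to 114 microM, 15-min preincubation.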

For assay [4], the system named is HaCat. The assay is described as follows: Cytotoxic Profiling of Annotated Libraries Using Quantitative High-Throughput Screening (AID 1296008). Also: nearly all actives have a fitted effect of over 60% in size. Also: potency is read from the fitted curve at half-maximal effect. As to max response: % is scaled to controls: 0 for no effect and ±100 for the full control effect. As to conditions: Five cell lines viability, CellTiter-Glo ATP luminescence, 48-72 h; max response: stronger effect = lower value. A digest of the protocol:
as §1
Background: In ATP-based viability assays light output follows the ATP content of the culture.

Assay [5] concerns HACAT. Kind of assay: qHTS assay to identify novel small-molecules to repurpose for Merkel cell carcinoma treatment (AID 1296009). Also: nearly all actives have a fitted effect of over 60% in size. As to conditions: MCC and control cell lines, CellTiter-Glo viability, 72 h; at 44.8 µM (top of the series) unless noted. In short, it runs like this: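 Cell viability measured by CellTiter-Glo following 72 hr compound treatment at 37 degree celsius, with NPC and MIPE libraries tested in 8- and 11-point concentration series.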

The test system of the next assay is SKOV3. Kind of assay: Primary qHTS to identify gynecologic anti-cancer compounds using libraries of approved drugs and bioactive compounds (AID 1345084). Also: nearly all actives have a fitted effect of over 55% in size. Also: potency is read from the fitted curve at half-maximal effect. As to conditions: Gynecologic cancer cell panel viability, ATPlite luminescence, 48 h; series mostly up to 57.5 µM. In short, it runs like this:
as §2

Assay [6] can be described thus: qHTS to identify inhibitors of the type 1 interferon - major histocompatibility complex class I in skeletal muscle: primary screen against the NCATS Mechanism Interrogation Plate v5.0 (MIPE) Libary (AID 1347411).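 Also: plate controls were vehicle for no effect and reference inhibitor for full effect; nearly all actives have a fitted effect of over 65% in size.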 A digest of the protocol: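 IFN-beta-driven (4 ng/ml) HLA-B-HiBit expression in CRISPR-tagged C25cl48 myoblasts; compounds 11-pt, 1:3, max 46 uM, 24 hr exposure; lytic NanoLuc complementation luminescence.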

Assay [7] deals with Catechol O-methyltransferase (Homo sapiens) (UniProt P21964). The assay is described as follows: Confirmatory Screen for Target Class Profiling of Small Molecule Inhibitors of Methyltransferases (AID 1745852; calls by dose curve). As to conditions: MTase-Glo luminescence, SAH detection, recombinant enzyme; measured here: COMT max response; stronger effect = lower value.
Assay [8] has as its target Guanidinoacetate N-methyltransferase (Homo sapiens) (UniProt Q14353). Described as above. As to conditions: activity change, negative = inhibition: at 57.3 µM (top of the series) unless noted.
For assay [9], the target named is Nicotinamide N-methyltransferase (Homo sapiens) (UniProt P40261). The description is as above. As to conditions: MTase-Glo luminescence, SAH detection, recombinant enzyme; measured here: NNMT max response; stronger effect = lower value.
For assay [10], the target named is Phenylethanolamine N-methyltransferase (Homo sapiens) (UniProt P11086). Described as above. The settings on record: MTase-Glo luminescence, SAH detection, recombinant enzyme; measured here: PNMT max response; stronger effect = lower value.
Assay [11] is described as follows: P-glycoprotein substrates identified in KB-8-5-11 adenocarcinoma cell line, qHTS therapeutic library screen (AID 1346987). Also: nearly all actives have a fitted effect of over 65% in size. Also: potency is read from the fitted curve at half-maximal effect. A digest of the protocol: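 Human cervical adenocarcinoma KB-8-5-11 cells, selected in colchicine to over-express P-gp and assayed without it, were exposed for 72 h to titrated compounds. An ATP-based luminescent viability signal gave AC50.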

A short description of assay [12]: qHTS drug screen for cell cycle checkpoint inhibitors in PARPi-resistant BRCA-mutant ovarian cancer cell lines. (AID 1963452; calls by dose curve). As to conditions: PEO1/OlaR viability, CellTiter-Glo luminescence, 96 h, stronger effect = lower value. In short, it runs like this: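 PEO1, PEO4 and PEO1/OlaR ovarian cancer cells, 600 per well, exposed 96 h at 37C to a dilution series. Viability read by CellTiter-Glo luminescence, normalized to DMSO and empty wells; activity summarized as Z-AUC.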

The subject of a further assay is NIH3T3. The assay is described as follows: Cytotoxic Profiling of Annotated Libraries Using Quantitative High-Throughput Screening (AID 1296008). Also: nearly all actives have a fitted effect of over 60% in size. Also: potency is read from the fitted curve at half-maximal effect. As to max response: % is scaled to controls: 0 for no effect and ±100 for the full control effect. The settings on record: Five cell lines viability, CellTiter-Glo ATP luminescence, 48-72 h; max response: stronger effect = lower value. In short, it runs like this: as §1

Chain of Cytochrome P450 2C9 (Homo sapiens) (P11712 whole entry, looked up): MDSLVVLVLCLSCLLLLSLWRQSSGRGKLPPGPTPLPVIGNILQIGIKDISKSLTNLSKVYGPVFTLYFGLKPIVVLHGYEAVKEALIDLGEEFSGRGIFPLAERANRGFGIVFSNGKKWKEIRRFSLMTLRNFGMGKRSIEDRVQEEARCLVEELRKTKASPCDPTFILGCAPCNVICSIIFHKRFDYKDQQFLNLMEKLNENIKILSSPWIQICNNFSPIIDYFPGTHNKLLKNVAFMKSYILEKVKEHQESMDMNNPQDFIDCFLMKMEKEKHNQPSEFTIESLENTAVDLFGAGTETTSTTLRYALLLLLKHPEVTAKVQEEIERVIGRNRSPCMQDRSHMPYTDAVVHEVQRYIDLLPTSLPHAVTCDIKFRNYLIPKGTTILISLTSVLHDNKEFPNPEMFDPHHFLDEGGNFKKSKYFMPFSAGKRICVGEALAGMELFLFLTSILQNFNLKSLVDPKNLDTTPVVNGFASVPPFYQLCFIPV
Chain of Cytochrome P450 2D6 (Homo sapiens) (P10635 whole entry, looked up): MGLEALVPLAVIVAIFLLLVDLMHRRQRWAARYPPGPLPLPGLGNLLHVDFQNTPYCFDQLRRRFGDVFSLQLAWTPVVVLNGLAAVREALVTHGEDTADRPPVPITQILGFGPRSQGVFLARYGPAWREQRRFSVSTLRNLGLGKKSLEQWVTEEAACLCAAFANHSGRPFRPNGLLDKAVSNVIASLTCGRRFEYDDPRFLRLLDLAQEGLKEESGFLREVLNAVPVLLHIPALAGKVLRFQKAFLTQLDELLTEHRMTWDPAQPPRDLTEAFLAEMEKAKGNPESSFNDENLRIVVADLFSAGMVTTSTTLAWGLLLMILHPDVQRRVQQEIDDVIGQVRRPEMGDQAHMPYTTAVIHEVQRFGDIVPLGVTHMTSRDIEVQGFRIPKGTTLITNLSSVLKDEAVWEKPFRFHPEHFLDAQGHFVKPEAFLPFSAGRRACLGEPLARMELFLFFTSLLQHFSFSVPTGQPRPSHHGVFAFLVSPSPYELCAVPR
Chain of Phenylethanolamine N-methyltransferase (Homo sapiens) (P11086 whole entry, looked up): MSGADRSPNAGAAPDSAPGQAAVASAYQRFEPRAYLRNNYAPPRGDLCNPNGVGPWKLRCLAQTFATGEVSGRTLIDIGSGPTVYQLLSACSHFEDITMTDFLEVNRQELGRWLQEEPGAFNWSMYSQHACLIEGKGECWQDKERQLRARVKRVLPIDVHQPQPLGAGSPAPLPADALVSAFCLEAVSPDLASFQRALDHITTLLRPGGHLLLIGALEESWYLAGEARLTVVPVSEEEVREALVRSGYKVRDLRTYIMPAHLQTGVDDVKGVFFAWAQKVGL
Chain of Nicotinamide N-methyltransferase (Homo sapiens) (P40261 whole entry, looked up): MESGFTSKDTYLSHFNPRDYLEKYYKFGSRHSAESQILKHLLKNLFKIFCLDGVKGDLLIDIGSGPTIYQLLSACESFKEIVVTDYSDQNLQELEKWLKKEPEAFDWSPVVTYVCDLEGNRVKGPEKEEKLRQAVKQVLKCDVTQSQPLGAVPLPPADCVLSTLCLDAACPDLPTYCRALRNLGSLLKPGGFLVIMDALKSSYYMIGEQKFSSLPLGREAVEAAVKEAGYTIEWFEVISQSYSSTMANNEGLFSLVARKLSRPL
Chain of Catechol O-methyltransferase (Homo sapiens) (P21964 whole entry, looked up): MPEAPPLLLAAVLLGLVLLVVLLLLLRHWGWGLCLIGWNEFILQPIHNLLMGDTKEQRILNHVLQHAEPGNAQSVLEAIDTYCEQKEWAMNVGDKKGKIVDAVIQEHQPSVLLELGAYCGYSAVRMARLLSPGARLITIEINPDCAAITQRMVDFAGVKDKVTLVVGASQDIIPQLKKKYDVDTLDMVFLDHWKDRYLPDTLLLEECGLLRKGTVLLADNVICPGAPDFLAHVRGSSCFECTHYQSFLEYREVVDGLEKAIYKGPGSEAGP

Turning to `COc1ccc(Cl)cc1[C@@]1(F)C(=O)Nc2cc(C(F)(F)F)ccc21`, the Potency in assay [1] was 23.9 µM (active); in assay [2], 6.01 µM (active). The max response in the assay with CRL-7250 is -2.43% (inactive). In addition, the Potency result with CAOV3 was “inactive”.

For `C=C1CC[C@@H]2[C@](C)(CO)[C@H](O)CC[C@@]2(C)[C@@H]1C/C=C1/C(=O)OC[C@@H]1O`, the Potency result (in assay [3]; in the assay with CAOV3) was “inactive” in each case. Also, the max response with CRL-7250 was -17.3% (inactive). For the same molecule, the outcome in the assay on HaCat [4] and in the assay with HACAT [5] was “inactive” throughout.

Turning to `C=C(C)C(=O)OC1[C@@H]2C(=C)C(=O)O[C@@H]2C[C@@H](C)[C@@H]2C=CC(=O)[C@@]12C` (some centres not stated), the Potency result (in assay [3]; in the assay with SKOV3) was “inactive” in each case. Moreover, the outcome in the assay on HaCat [4] and with HACAT [5] was “inactive” each time.

`Cn1cc(-c2cnc3ccc4ccc(CS(=O)(=O)NCc5ccccn5)cc4c(=O)c3c2)cn1`: the Potency entry in [3], in assay [6], in [2] and in [8] was “inactive” throughout. Moreover, in assay [1], the Potency was 12 µM (active). Further, the activity was -3.92% in assay [7], -3.63% in assay [9] and -3.14% in assay [10]. Moreover, the max response is -6.66% (inactive) in the assay with CRL-7250 and -3.23% (inactive) in the assay with HaCat [4].

In the case of `CC(=O)c1c(OCCN2CCCCC2)c(OCCC(C)c2ccc(F)cc2)c2oc(C)nc2c1C` (configuration not stated), the Potency was 20.6 µM (active) in [11], 0.477 µM (active) in [1] and 19 µM (active) in assay [2]. The outcome with HaCat [4] and in the assay on HACAT [5] was “inactive” in each case.

For `COc1cc([C@@H](CC(=O)O)c2ccc(C)c(CN3C[C@@H](C)Oc4ccccc4S3(=O)=O)c2)cc2nnn(C)c12`, the Potency result in assay [6] was “inactive”. Further, the Z-AUC is 1.24 (inactive) in assay [12], 0.171 in assay [12] (measured here: PEO1 parental Z-AUC) and -0.282 in [12] (measured here: PEO4 Z-AUC). Further, the max response was -8.19% (inactive) in the assay with HaCat [4] and 3.5% (inactive) in the assay with NIH3T3.

As for `CC[C@H](CO)Nc1nc(Nc2cccc(-c3ccccn3)c2)c2ncn(C(C)C)c2n1`, the results for the Potency (in assay [11]; in [2]; with HaCat [4]) were 20.6 µM (active), 0.379 µM (active) and 18.4 µM (active), respectively. In addition, the Potency entry (in [3]; in the assay on CAOV3; in the assay with SKOV3) was “inactive” in each case.

With `CCN1CCN(Cc2ccc(-c3cc4c(NC(C)c5ccccc5)ncnc4[nH]3)cc2)CC1` (configuration not stated), the Potency entry in assay [3] and in [2] was “inactive” each time. The Potency in assay [1] is 12 µM (active); with HaCat [4], 2.91 µM (active); in the assay on NIH3T3, 8.2 µM (active); with SKOV3, 3.55 µM (active).

For `COc1cc(O)c(C(=O)CCc2ccc(O)cc2)c(O[C@@H]2O[C@H](CO)[C@@H](O)[C@H](O)[C@H]2O)c1`, the Potency result (in [11]; in assay [3]; with CAOV3) was “inactive” throughout. The activity in [7] is -69.8%; in [9], 0.372%; in [10], 0.533%. In assay [8], the activity change, negative = inhibition was -2.33% [at 29.8 µM]. For the same molecule, in the assay with HaCat [4], the outcome is “inactive”. The outcome in the assay on HACAT [5] is “inactive [at 17.4 µM]”.

In the case of `CC(C)[C@@H](C)/C=C/[C@@H](C)[C@H]1CC[C@H]2C3=CC=C4C[C@@H](O)CC[C@]4(C)C3=CC[C@]12C`, the outcome with HaCat [4] and in the assay with HACAT [5] was “inactive” in each case.

Take `Cc1ccc(C2(COC(=O)C(C)C)CO2)c(OC(=O)C(C)C)c1` (configuration not stated): the Potency entry (in [3]; in the assay on CAOV3; in the assay on SKOV3) was “inactive” throughout. The outcome with HaCat [4] and in the assay with HACAT [5] was “inactive” throughout.
